Test results: the supplement of paper PMC6555819

Tests used:
Test in all cases: PBM binding z-score (relative to random genomic background probes); higher = stronger binding; sequences stand for … in GC…GCGATTGACAGCGTAGAATGAAGG
[1] = tested on: RARb homodimer (NR concentration 270 nM)
In short: (§1)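 The probes on custom Agilent 4×180K protein-binding microarrays were double-stranded, with 34-nt variable regions bearing direct-repeat seeds, single-nucleotide variants, half-site ablations and random human genomic background sequences. Incubation lasted 1 h with ligand-free nuclear receptor dimers in PBS pH 7.4, 2% milk, 0.02% Triton X-100, 1 mM DTT, 0.2 mg/mL BSA and 0.4 mg/ml salmon testes DNA. Antibodies against each partner (one per run) detected bound dimers, and fluorescence scans were regression-normalized. Binding z-scores take the random background probes as reference.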

[2] = tested on: RARg:RXRa (NR concentration 270 nM, RXRa partner concentration 90 nM)
In short: as §1

[3] = tested on: RARg homodimer (NR concentration 270 nM)
In short: as §1

[4] = tested on: RXRa DBDmut IVT, anti-RXR (DBD mutation: RXRa K156A/R161A, NR concentration 90 nM)
In short: as §1

[5] = tested on: RXRa homodimer (NR concentration 180 nM)
In short: as §1

[6] = tested on: THRa:RXRa (NR concentration 90 nM, RXRa partner concentration 90 nM)
In short: as §1

[7] = tested on: THRa homodimer (NR concentration 90 nM)
In short: as §1

[8] = tested on: VDR homodimer (NR concentration 270 nM)
In short: as §1

| Sequence | PBM binding z-score [1] | PBM binding z-score [2] | PBM binding z-score [3] | PBM binding z-score [4] | PBM binding z-score [5] | PBM binding z-score [6] | PBM binding z-score [7] | PBM binding z-score [8] |
| --- | --- | --- | --- | --- | --- | --- | --- | --- |
| CCGACTGGGGCAGAAAGGTTAACATACCATCCGG | 2.42 | 1.95 | 1.84 | -0.366 | 2 | 1.09 | -0.284 | -0.0953 |
| ATATGTAGGTTAAGGGTCTTTCAGGTTGGTTCGC | 1.78 | 1 | 0.853 | 0.724 | 1.96 | 1.54 | 1.44 | 1.64 |
| GCAGACAGATGAAACGCAGGTAACTCAGGGTGGC | -0.914 | -0.366 | -0.316 | -0.516 | -0.162 | 0.473 | -1.03 | -0.594 |
| ATCTCTAGGGAAGACTCAGTTCAGTGAAGAACGC | 0.462 | -0.132 | -0.0509 | 0.532 | -0.129 | 0.262 | 0.318 | 1.38 |
| CGAACTAGGTTAAGGACAGTGAATCTCCGCACGC | 1.1 | 0.615 | 0.965 | 0.432 | 0.533 | 3.11 | 3.05 | -0.012 |
| AGAATGAGGTTAAGAACAGGGAAACAGAATACAT | 1.14 | 1.96 | 1.4 | 0.678 | 2.42 | 2.25 | 0.727 | 0.533 |
| CGTCCACGGTCAAGGTCAGTGAAAGAGACTCGAA | 3.86 | 3.41 | 5.01 | 0.716 | 2.45 | 3.05 | 1.64 | 0.791 |
| TCTTGTAGATCAATAGAGGGTAAGAAAGTGCGCT | 0.255 | 0.119 | 0.175 | 1.1 | 0.491 | 0.828 | -0.673 | 0.445 |
| ATCTCTAGGTAACCAAGTTCAATGAATGCCGAAC | 1.68 | 0.955 | 1.08 | 1.64 | 0.925 | 1.89 | 0.952 | 3.84 |
| TCTTGTAGATCAATAGAGGTTAAAAAAGTGCGCT | 1.19 | 0.821 | 0.586 | 0.81 | 1.39 | 2.21 | -0.13 | 0.48 |
| CAAACTAGGTCAAGAGGTCAAAGTACGCTTCCCG | 5.69 | 8.23 | 7.27 | 3.15 | 8.07 | 4.23 | 2.61 | 4.76 |
| CGTCCAAGGTCAAGGTCAGTGATAGAGACTCGAA | 5.36 | 6.7 | 7.67 | 3.76 | 6.55 | 4.48 | 3.93 | 3.53 |
| CTCGACAGGTCGTGCTCAGGTGAGTATACCAAAC | 1.11 | 2.21 | 1.33 | 0.53 | 1.3 | 3.08 | 0.709 | 0.293 |
| ATATGTAGGTTAGCTGTGGTCATTCAGACTAGGC | 1.13 | 0.752 | 0.985 | 0.139 | 0.643 | 3.29 | -0.0944 | 0.494 |
| CTTGAAAGGTCGTGCTCAGGTGAGTATACCAAAC | 2.75 | 5.02 | 3.64 | 2.21 | 5.06 | 4.21 | 0.803 | 1.03 |
| CCGACTGGGGCAAGGTTACCTTAACGCACAGCCA | 1.27 | 0.881 | 1.11 | -0.49 | 1.1 | 2.07 | 1.66 | -0.391 |
| GCTACTGGGGCAAAGCAGGTTACCATAAGGTTGG | 1.16 | 0.343 | 0.791 | 0.0265 | 0.261 | 2.75 | 0.258 | -0.451 |
| CCGAGTAGGTTATGGGGCAGTCAGGCAACGGTGA | 0.983 | 0.587 | 0.165 | -0.557 | 0.291 | 0.277 | -0.143 | -0.221 |
| TAGCGTAGGTCAGATCGGGCCAGTATACGCTATA | 1.87 | 2.85 | 3.72 | -0.899 | 1.83 | 3.93 | -1.02 | -0.553 |
| GATTCAGGGTCAAGGCCAGAGTACGCGTATTGAT | 4.04 | 6.08 | 5.81 | 3.03 | 7.1 | 3.87 | 2 | 3.02 |
| CCAGACAGGTGAGAAGGTCACTCAGCCTCGATTA | 4.12 | 4.65 | 3.85 | 0.8 | 3.76 | 2.46 | 0.916 | 1.36 |
| GCTATTAGTTGAAACGGCAACCGAATGATTCTCG | -0.548 | -0.122 | -0.103 | 0.644 | -0.226 | -0.488 | -0.463 | -0.198 |
| TCGCGGAGGACACGAAAGGTCAGAGCTCGACATC | 4.42 | 4.79 | 5.1 | 0.362 | 3.86 | 3.6 | 0.956 | 0.898 |
| GCCCGGAGGACAAGGTCAGAGCTTTGTCCGTAGA | 3.19 | 2.99 | 3.62 | 0.344 | 2.04 | 2.92 | 1.67 | 0.864 |
| TCTTGTAGATCAGGAGGTTAAGAAAGCTGGCCAA | 0.528 | 0.46 | 0.00207 | 0.445 | 1.29 | 0.711 | -0.548 | -0.308 |
| CCTACTGGGCCACGAAAGGTCATAGATTCAGTGA | 4.58 | 4.73 | 4.53 | -0.0363 | 4.95 | 3.84 | 0.901 | 1.31 |
| TCTGCTAGGTGAACGATGGTCAGCTAATCTGCTA | 0.159 | 0.144 | 0.337 | -0.282 | 0.0585 | 0.529 | -0.885 | -0.782 |
| CCAGACAGGTGAAAGGTAACTCGGTCTGGTACGC | 0.705 | 1.23 | 0.639 | -0.242 | 2.27 | 0.879 | 0.0486 | -0.126 |
